Experimental findings from PubChem BioAssay AID1851 (National Center for Advancing Translational Sciences (NCATS), 2009) are described below.

The whole screen tested about 16,000 compounds, of which about 5,700 (36%) were called active. Not shown: some 24% with an inconclusive outcome. The call rests on the fitted dose curve; in most records, active means well fitted curve in the direction sought with a large enough effect; inconclusive means small, poorly fitted or top-dose-only effect, or effect the other way; inactive means no such curve, though single readings can be large or run the other way. This is one part of the list.
On the % scale 0 is the no-effect control and ±100 the full control effect.

For the experiment, the target named is Cytochrome P450 1A2 (Homo sapiens) (UniProt P05177). The experiment in a line: Cytochrome panel assay with activity outcomes. The note with it: recombinant CYP, pro-luciferin dealkylation, luminescence, p450-cyp1a2; series mostly up to 57.1 µM.
Cytochrome P450 1A2 (Homo sapiens), sequence (P05177 whole entry, looked up): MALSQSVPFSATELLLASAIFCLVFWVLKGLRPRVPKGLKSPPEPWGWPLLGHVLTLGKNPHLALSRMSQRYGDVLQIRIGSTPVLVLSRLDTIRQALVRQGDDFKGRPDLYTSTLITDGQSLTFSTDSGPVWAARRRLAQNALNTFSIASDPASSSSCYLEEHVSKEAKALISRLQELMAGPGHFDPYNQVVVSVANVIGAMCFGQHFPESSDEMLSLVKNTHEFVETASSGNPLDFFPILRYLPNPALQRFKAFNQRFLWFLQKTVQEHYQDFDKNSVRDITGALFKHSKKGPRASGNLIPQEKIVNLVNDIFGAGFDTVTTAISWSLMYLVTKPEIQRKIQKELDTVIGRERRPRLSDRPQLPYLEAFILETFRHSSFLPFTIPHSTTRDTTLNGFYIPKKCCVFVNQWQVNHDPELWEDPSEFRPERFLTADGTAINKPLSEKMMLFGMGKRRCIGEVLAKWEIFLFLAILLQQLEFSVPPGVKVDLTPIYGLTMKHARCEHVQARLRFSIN
Take `COC(=O)[C@]1(C)CCC(c2ccc(C)cc2)=C(CC(=O)O)C1`: the activity, negative = inhibition is -8.38% [at 2.29 µM] (inactive).
A word on the AC50: it is the concentration giving half of the maximal activity seen. Turning to `COC(=O)C1C(=O)C2=C(CC1C)NC(=O)CC2c1cccc(C)c1` (stereo not drawn), the AC50 entry is “inactive”.
Still for that read-out and setting: the result for `Cc1cnn(CCC(=O)NNC(=S)Nc2ccc(F)cc2)c1` reads “inactive”.
Still for that read-out and setting: the result for `O=C(NC1CCCCC1)C(c1ccccc1)N1CCOCC1` (stereo not drawn) reads “inactive”; that for `COc1cccc(/C=N/NC(=O)c2c(-c3ccccc3)noc2C)c1`, “inactive”.
Turning to `COc1ccccc1-c1nc(NC2CC2)c2ccccc2n1`, the AC50 was 0.316 µM (active).
Regarding `c1cncc(-c2cc(-n3ccnc3)ncn2)c1`, the AC50 was 0.1 µM (active).
In the case of `O=C1[C@H]2[C@H]3[C@H](O)[C@H](O)C/C(=N/OCc4ccccc4)[C@H]3CC[C@@H]2C(=O)N1C[C@@H]1CCCO1`, the activity, negative = inhibition was -4.81% [at 11.4 µM] (inactive).
For `COc1cccc(-c2cncnc2NCc2cccnc2)c1`, the concentration at half-maximal activity (AC50) is 0.794 µM (active).
Still for that read-out and setting: the result for `COc1ccc(NC(=O)N2CC3(CCN(S(C)(=O)=O)CC3)C2)cc1` reads “inactive”; that for `COCC(=O)N1CCC2(CC1)CN(C(c1ccccc1)c1ccccc1)C2`, “inactive”; that for `Cc1ccc(SCCNC(=O)c2ccccc2)cc1`, 10 µM (active).
Consider `c1ccc(CNc2nc(-c3ccoc3)nc3ccccc23)cc1`, for which the half-maximal activity concentration (AC50) is 0.631 µM (active).
Take `CCN(CC)C(=O)CSc1nnc(C2CCCCC2)o1`: the AC50 result is “inactive”.
The same measure, in the same setting: in the case of `CCCNC(=O)Cn1cnc2sc(C(=O)Nc3ccc4c(c3)OCO4)c(C)c2c1=O` it was “inactive”; in that of `Cc1ccc2c(C)nc(Nc3nc(CSc4nc5ccccc5[nH]4)cc(=O)[nH]3)nc2c1`, 11.2 µM (active).
Same read-out and setting: the result for `COc1ccc(C(C(=O)NC2CCCCC2)N(C(=O)CCCC(=O)Nc2ccccn2)c2ccc3c(c2)OCCO3)cc1` (stereo not drawn) reads “inactive”; that for `COc1ccc(NC(=O)CSc2nnc(Cc3cccn3C)n2CCc2ccccc2)c(OC)c1`, “inactive”.
`CC(C)(N)C(=O)N[C@@H]1C(=O)N2[C@@H]1SC(C)(C)[C@H]2C(=O)O`: the activity, negative = inhibition was 4.41% [at 2.29 µM] (inactive).
Regarding `Cn1c(=O)n2n(c1=O)[C@H]1[C@H](O)[C@H]3O[C@@H]3/C(=N/OC[C@@H](O)COCc3ccco3)[C@@H]1CC2`, the activity, negative = inhibition is 2.55% [at 11.4 µM] (inactive).
Take `COc1cccc(C(c2c(C)[nH]n(-c3ccccc3)c2=O)c2c(C)[nH]n(-c3ccccc3)c2=O)c1O`: the AC50 was 7.08 µM (active).
Same read-out and setting: in the case of `O=C1c2cccc3c(Cl)ccc(c23)C(=O)N1O` it was 3.16 µM (active).
For `CN(C)CCOC(=O)C1(c2ccccc2)CCOCC1`, the AC50 result is “inactive”.
Same read-out and setting: in the case of `Cn1c(=O)c(-c2ccc(Cl)cc2)nc2cncnc21` it was 0.0251 µM (active); in that of `Cc1csc(NC(=O)CNS(=O)(=O)c2cccs2)n1`, 12.6 µM (active); in that of `CCCCCCCCCCCCCCCCCCNC(=O)OC[C@@H](COP(=O)([O-])OCC[n+]1ccsc1)OC`, “inactive”.
On the same count and under the same terms, the result for `COc1ccc(Oc2ncc3nc(-c4ccc(F)cc4)c(=O)n(C)c3n2)cc1` reads 2 µM (active).
The same measure, in the same setting: in the case of `Cc1c(C=NCCOCc2ccccc2)cnn1C` it was 17.8 µM (active); in that of `CN(C)c1ccc(-c2noc(C3CCN(S(=O)(=O)c4cccc(C(=O)O)c4)CC3)n2)cc1`, “inactive”.
As to `C=CCOc1ccccc1OC[C@H](O)CNC(C)C`, the AC50 is 5.01 µM (active).
For `C/C(=N\Nc1ccc([N+](=O)[O-])cc1)c1cccc(N)c1`, the AC50 is 1.26 µM (active).
The same measure, in the same setting: the result for `COc1cccc(-c2cc(NCc3cccnc3)ncn2)c1` reads 0.631 µM (active); that for `CCn1c2ccccc2c2cc(NS(=O)(=O)c3ccccc3C)ccc21`, 3.16 µM (active).
As for `Cc1cc(C)cc(N(C(=O)Cc2cccs2)C(C(=O)NC2CCCCC2)c2ccccn2)c1` (stereo not drawn), the AC50 result was “inactive”.
The same measure, in the same setting: the result for `CC(C)Nc1cc(C(F)(F)F)nc(-c2ccccn2)n1` reads 1.58 µM (active).
Take `Cc1cccn2c(=O)c(C=NCc3ccco3)c(Nc3ccc(SC(F)F)cc3)nc12`: the AC50 was 0.562 µM (active).
The same measure, in the same setting: in the case of `O=[N+]([O-])c1cc(C(F)(F)F)ccc1NCCCCNS(=O)(=O)c1ccc2ccccc2c1` it was “inactive”; in that of `CCc1ccccc1NC(=O)c1ccc(F)c(S(=O)(=O)N2CCC(C(N)=O)CC2)c1`, “inactive”; in that of `O=C(Nc1nnc(C2CC2)s1)C1Cc2ccccc2CN1S(=O)(=O)c1ccccc1F` (stereo not drawn), 12.6 µM (active).
Still for that read-out and setting: the result for `Cc1c(C)c2c(c(C)c1O)CC[C@@](C)(CCC[C@@H](C)CCC[C@@H](C)CCCC(C)C)O2` reads “inactive”; that for `CCNc1ncc2nc(-c3cccs3)c(=O)n(C)c2n1`, 1.58 µM (active).
With `Cc1cc([N+](=O)[O-])nn1CC(=O)NNC(=S)Nc1ccc(F)cc1`, the AC50 entry was “inactive”.
Take `Cc1cc2sc(C)[n+](CCCOS(=O)(=O)O)c2cc1C`: the activity, negative = inhibition was -10.3% [at 11.4 µM] (inactive).
On to `O=C(Nc1cccc(F)c1)N1CCC2(CC1)CCN(C(=O)c1ccco1)CC2`, for which the AC50 entry was “inactive”.
Same read-out and setting: the result for `NCC(=O)Nc1ccc(Cl)cc1C(=O)c1ccc[nH]1` reads 3.16 µM (active); that for `CN(C)c1ncc2nc(-c3ccccc3)c(=O)n(CCc3ccccc3)c2n1`, 20 µM (active).
Take `O=C(c1cnn(-c2ccccc2)c1)c1ccc2ccccc2c1O`: the half-maximal activity concentration (AC50) was 2.51 µM (active).
In the case of `NCCCCC(=O)O`, the AC50 entry is “inactive”.
Consider `CC1(C)N=C(N)N=C(N)N1CCCCc1ccccc1`, for which the activity, negative = inhibition was -4.32% [at 2.29 µM] (inactive).
`Nc1nc(N)c(CCCCc2ccccc2)c(N)n1`: the activity, negative = inhibition was -0.16% [at 2.29 µM] (inactive).
For `O=c1[nH]c(=S)c2[nH]c(=O)n(-c3ccccc3)c2[nH]1`, the activity, negative = inhibition is -1.84% [at 11.4 µM] (inactive).
Same read-out and setting: in the case of `O=C(O)CCNc1ncnc2nc[nH]c12` it was -6.59% [at 11.4 µM] (inactive).
Take `COc1ccc(S(=O)(=O)N(CC(=O)NCC2CCCO2)c2ccc(F)cc2)cc1OC` (stereo not drawn): the AC50 result was “inactive”.
On to `COc1ccc(Cc2ccccc2C(=O)O)c2ccccc12`, for which the activity, negative = inhibition is 2.81% [at 2.29 µM] (inactive).
On to `NS(=O)(=O)c1cc(C(=O)O)c(O)c2ccccc12`, for which the activity, negative = inhibition was -19.2% [at 11.4 µM] (inactive).
For the molecule `CC1(C)O[C@@H]2O[C@H]([C@@H]3COC(C)(C)O3)[C@H](N)[C@H]2O1`, the activity, negative = inhibition is 8.69% [at 2.29 µM] (inactive).
For `COCCNc1nc(-c2ccc(C(=O)N(C)C)cc2)nc2ccccc12`, the concentration at half-maximal activity (AC50) is 20 µM (active).
On the same count and under the same terms, in the case of `Cc1cccc(CNc2ncncc2-c2ccc3c(c2)OCO3)c1` it was 0.126 µM (active); in that of `COc1ccccc1-c1nc(N2CCOCC2)c2ccccc2n1`, 0.501 µM (active); in that of `CC(C)NC(=O)N1CC[C@@]2(CCCN(S(C)(=O)=O)C2)C1`, “inactive”.
Regarding `CNc1oc(-c2cccs2)nc1C#N`, the concentration at half-maximal activity (AC50) is 2.24 µM (active).
For the molecule `CN(CC(=O)O)Cc1c[nH]c2ccccc12`, the activity, negative = inhibition is -14.8% [at 11.4 µM] (inactive).
As for `CC(=O)NC(C)C(c1cccs1)N1CCN(c2ccccc2)CC1` (stereo not drawn), the AC50 result was “inactive”.
Same read-out and setting: in the case of `CC1=C(C(=O)OCc2ccccc2)C(c2ccccc2)NC(=O)N1CCCCCC(=O)O` (stereo not drawn) it was 20 µM (active); in that of `OCC1CCCN(Cc2ccc(-c3ccccc3)cc2)C1` (stereo not drawn), “inactive”.
For `Cc1cc(C)cc(N(C(=O)C2CCCC2)C2C=CS(=O)(=O)C2)c1` (stereo not drawn), the AC50 entry was “inactive”.
Still for that read-out and setting: the result for `COc1ccccc1CN(Cc1cc2cc3c(cc2[nH]c1=O)OCCO3)Cc1nnnn1Cc1ccco1` reads 17.8 µM (active).
The same measure, in the same setting: in the case of `C[C@@H](CN(C)C)CN1c2ccccc2CCc2ccccc21` it was “inactive”.
As for `O=C(Nc1nccs1)C1Cc2ccccc2CN1S(=O)(=O)c1ccc(F)cc1` (stereo not drawn), the concentration at half-maximal activity (AC50) was 2.24 µM (active).
Turning to `O=C1CC(N2CCOCC2)C(=O)N1c1cccc(Cl)c1` (stereo not drawn), the AC50 result was “inactive”.
Same read-out and setting: in the case of `N[C@H](CCC(=O)N[C@H](CSN=O)C(=O)NCC(=O)O)C(=O)O` it was “inactive”.
The same measure, in the same setting: the result for `CC(=O)Nc1ccc(N2C(=O)CSC2c2c(F)cccc2Cl)cc1` (stereo not drawn) reads “inactive”; that for `CN(C)c1ccc(-c2cc(NCc3ccccc3)ncn2)cc1`, 1 µM (active); that for `COc1cccc(C(=O)/C=C/c2ccc(SC)cc2)c1`, 2.51 µM (active).
Still for that read-out and setting: in the case of `S=C(S)N1CCCC1` it was 12.6 µM (active); in that of `O=S(=O)(c1cccc2c(I)cccc12)N1CCCNCC1`, 10 µM (active); in that of `Cc1ccccc1Cn1cnc2c(cnn2C(C)(C)C)c1=O`, “inactive”.
With `Cc1c(NC(=O)C(C)N2C(=O)c3ccccc3C2=O)c(=O)n(-c2ccccc2)n1C` (stereo not drawn), the AC50 entry is “inactive”.
`O=C(c1ccncc1)N1CCC2(CC1)CN(c1cccc(-c3ccccc3)c1)C2`: the AC50 was 15.8 µM (active).
Consider `CC(=O)N(CC(=O)O)c1ccccc1C(=O)O`, for which the AC50 entry was “inactive”.
The same measure, in the same setting: the result for `CC(=O)NCCNc1ncnc2ccc(-c3ccc4c(c3)OCO4)cc12` reads 0.501 µM (active).
The same measure, in the same setting: the result for `Cc1cnc(CNc2ncncc2-c2ccc3c(c2)OCO3)cn1` reads 2 µM (active); that for `COc1ccc(/C(C)=N/NC(=O)c2ccc(CSc3cccc4cccnc34)cc2)cc1OC`, 11.2 µM (active); that for `CCCCN1CCC(COC(=O)c2cc(Cl)c(N)c3c2OCCO3)CC1`, 12.6 µM (active).
On to `N#C/C(=C\c1c[nH]c2ccccc12)C(=O)c1ccc(O)c(O)c1`, for which the AC50 is 1.26 µM (active).
As for `COc1ccc(C(=O)N/N=C/c2cccc3cccnc23)cc1`, the AC50 was 2 µM (active).
Regarding `Cn1c(SCC(=O)Nc2ccccc2)nc(O)cc1=O`, the AC50 entry was “inactive”.
In the case of `CC(C)Cn1cnc2c(Sc3c([N+](=O)[O-])ncn3C)nc(N)nc21`, the activity, negative = inhibition was 8.13% [at 2.29 µM] (inactive).
On to `COc1cc2c(cc1NC(=O)Nc1ccccc1)oc1ccccc12`, for which the half-maximal activity concentration (AC50) was 2 µM (active).
With `CCOC(=O)C(Sc1ncnc2c1sc1nc(N3CCOCC3)c3c(c12)CCCC3)c1ccccc1` (stereo not drawn), the AC50 entry is “inactive”.
Still for that read-out and setting: the result for `CO/N=C(\C(=O)N[C@@H]1C(=O)N2C(C(=O)O)=C(COC(N)=O)CS[C@@H]12)c1ccco1` reads “inactive”; that for `CCOC(=O)CSc1n[nH]c(-c2cccnc2)n1`, 2.51 µM (active).
In the case of `COc1ccccc1CNc1ncnc2ccc(-c3ccoc3)cc12`, the AC50 was 2.51 µM (active).
